# Measurements from the supplement of paper PMC13172266.
# Counter-ions that a name gives are not always drawn.
# Tested on: U2932 TK216-resistant clone 3
# Assay: cell proliferation relative to vehicle (% of vehicle); higher = less growth inhibition
# Details: 500 nM; 72 h
# Procedure, shortened: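 A targeted inhibitor library of 348 compounds was tested on the ABC-DLBCL line U2932, both parental and two clones made resistant to an ETS-targeting agent by repeated exposure over almost a year. Cells were grown at 37°C and 5% CO2 in medium with 10% FBS, then treated at 500 nM or 50 nM for 72 h. MTT was added for 4 h, stopped with 25% SDS, and absorbance was read on a Cytation 3. Proliferation is reported as percent of proliferating cells relative to vehicle (DMSO).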
row,Structure (SMILES),cell proliferation
1,CCCCCCCCCCCC1=C(O)C(=O)C=C(O)C1=O [Embelin],103
2,COc1cc2ncnc(Oc3ccc(CC(=O)Nc4cnn(C(C)C)c4)cc3)c2cc1OC,98.5
3,C[C@H](NC(=O)/C(C#N)=C/c1cccc(Br)n1)c1ccccc1,102
4,CO[C@H]1C[C@@H]2CC[C@@H](C)[C@@](O)(O2)C(=O)C(=O)N2CCCC[C@H]2C(=O)O[C@H]([C@H](C)C[C@@H]2CC[C@@H](OC(=O)C(C)(CO)CO)[C@H](OC)C2)CC(=O)[C@H](C)/C=C(\C)[C@@H](O)[C@@H](OC)C(=O)[C@H](C)C[C@H](C)/C=C/C=C/C=C/1C,65.1
5,CNC(=O)c1ccccc1Sc1ccc2c(/C=C/c3ccccn3)n[nH]c2c1 [Axitinib],92.8
6,CCOC(=O)c1[nH]c2cc(Cl)ccc2c1C(C(=O)NC(C)(C)C)N(C=O)Cc1ccc(Cl)cc1 (configuration not stated),95.6
7,O=C(NC[C@H](O)CO)c1ccncc1Nc1ccc(I)cc1F,94.7
8,NC(=O)c1cccc2cn(-c3ccc([C@@H]4CCCNC4)cc3)nc12 [MK-4827(Niraparib) tosylate],103
9,CC(C)N(CCCNC(=O)Nc1ccc(C(C)(C)C)cc1)C[C@H]1O[C@@H](n2cc(Br)c3c(N)ncnc32)[C@H](O)[C@@H]1O,96.1
10,O=C(O)CC[C@H]1CC[C@@](c2cc(F)ccc2F)(S(=O)(=O)c2ccc(Cl)cc2)CC1,106
11,Clc1ccc(Nc2nnc(Cc3ccncc3)c3ccccc23)cc1 [Vatalanib (PTK787) 2HCl],113
12,C=CCc1ccc(O)c(-c2ccc(O)c(CC=C)c2)c1 [Honokiol],102
13,O=C(O)C(=O)O.[NH-][C@@H]1CCCC[C@H]1[NH-].[Pt+2] [Oxaliplatin],96.6
14,CN1CCC(CNc2ccc3ncc(-c4cccc(OC(F)(F)F)c4)n3n2)CC1 [SGI-1776 free base],82.4
15,O=c1ncccn1[C@@H]1O[C@H](CO)[C@@H](O)[C@H]1O [Zebularine],99.9
16,COc1cc(Nc2ncc(F)c(Nc3ccc4c(n3)N(COP(=O)(O)O)C(=O)C(C)(C)O4)n2)cc(OC)c1OC [Fostamatinib (R788)],95
17,Oc1cccc(-c2nc(N3CCOCC3)c3oc4ncccc4c3n2)c1,46.3
